Measurements published in PubChem BioAssay.
Activity calls are given as the source filed them.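 Rule for the calls, unless noted: active = fluorescence slope higher than the sample average by over 3 SD (cut at about -0.22 in these data, passing the limit was not always enough); inactive = the rest.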

Tests used:
[1] = inhibitors of TNFa-induced NFkB p65 translocation, primary screen, imaging, HUVEC, MLSMR starter and 10KST1 sets (AID 438;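 active = inhibition above 20% together with a positive visual image hit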;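 note: compound added about 3h40 before a 20 min TNFalpha stimulation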;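 for inhibition: signal is the nuclear over cytoplasmic p65 intensity ratio per well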); settings: HUVEC TNFa-induced p65 nuclear translocation; cell count: measured here: nuclei count (cytotoxicity indicator), at 2.08 µM; inhibition: at 2 µM, stronger effect = higher value, 0% TNFa-plus-vehicle, 100% no-TNFa wells
[2] = reduction of polyQ htt aggregates in cells – imaging, exon1htt(103Q)mCFP cells, high-content imaging, primary screen (AID 483;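 active = visual image review flags a hit and inhibition of aggregation exceeds 20%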;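 note: compound exposure lasted 3 days before fixation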;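 for nuclei count: percent of the per-plate median nuclei count of sample wells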); settings: exon1htt(103Q)mCFP cell line, aggregate imaging, at 2 µM; inhibition of aggregation: stronger effect = higher value; nuclei count: measured here: cell count, toxicity
[3] = endothelial E-selectin expression blockers – imaging, HUVEC, immunofluorescence, MLSMR starter and 10KST1 sets, primary screen (AID 487;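 active = visually confirmed hit in the image check and inhibition above 20%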;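 for inhibition: signal is fraction of cell area covered by stained E-selectin grains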;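 for nuclei count: 100% = median nuclei count of all wells on the same plate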); settings: HUVEC TNFalpha-induced E-selectin immunofluorescence imaging, at 2 µM; inhibition: stronger effect = higher value; nuclei count: measured here: cell number, toxicity
[4] = Primary imaging screen for DUSP6 inhibitors that restore phospho-Erk in transfected HeLa cells, chemical complementation (AID 609;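 active = compounds giving at least 50% inhibition in the cell-based MKP-3 phosphatase rescue imaging test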;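 for inhibition: phospho-Erk level distribution per well compared with pooled transfected vehicle control wells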); settings: HeLa MKP-3 transfected, phospho-Erk imaging KS statistic, at 10 µM, cells stimulated with TPA for 15 min
[5] = target: Dual specificity protein phosphatase 6 (Homo sapiens) (UniProt Q16828); assay: as above; settings: HeLa MKP-3 transfected, phospho-Erk imaging KS statistic; at 10 µM; stronger effect = higher value; cells stimulated with TPA for 15 min
[6] = target: Voltage-gated potassium channel subunit beta-2 (Rattus norvegicus) (UniProt P62483); assay: inhibitors of rat Kvbeta2 reductase activity – biochemical, NADPH fluorescence, primary screen (AID 622); settings: recombinant KvBeta, 4-cyanobenzaldehyde reduction, at 10 µM, stronger effect = higher value;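 note: slope of raw intensity against log time taken from 70 to 1610 s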
[7] = target: Voltage-gated potassium channel subunit beta-2 (Rattus norvegicus) (UniProt P62483); assay: enhancers of rat Kvbeta2 NADPH turnover – biochemical, NADPH fluorescence, primary screen (AID 623;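 active = NADPH fluorescence slope more negative than the mean of all samples by about 3 SD, 99.7% confidence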;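 note: fluorescence intensity change per second fitted from 20 to 320 s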); settings: Recombinant KvBeta, NADPH fluorescence decrease slope, 10 min; at 10 µM; stronger effect = lower value
[8] = target: Muscarinic acetylcholine receptor M4 (Homo sapiens) (UniProt P08173); assay: M4-linked GIRK flux change, two-sided – cell-based, HEK293 M4/GIRK, thallium flux, BTC-AM, M4 allosteric agonist project, primary screen (AID 625;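 active = fluorescence slope after compound addition differing from the mean of all tested samples at 99.7% confidence, mostly higher but some lower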;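 note: thallium influx through GIRK channels coupled to M4 in HEK293 cells with BTC-AM dye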); settings: at 10 µM, actives lie on both sides
[9] = inhibitors of larval lipid processing in zebrafish, primary screen, whole organism, PED6 fluorescence, gall bladder and intestine (AID 686;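 active = a full or partial loss of lipid-probe fluorescence in the fish gall bladder, intestine or both, judged by eye; inactive = no fluorescence loss, or compound toxic to the fish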;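 note: larvae 5 to 7 days old with five fish per well; signal comes from phospholipase A2 cleavage of quenched PED6 carried via bile; overnight exposure to compound and PED6 before scoring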); settings: Zebrafish larvae PED6 lipid processing, fluorescence scoring; screened at 20 µM (by protocol)
[10] = loss of swimming-algae plug formation – whole organism, Chlamydomonas reinhardtii, WT vs cilia-less mutant, absorbance, 96-well, primary screen (AID 463189;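 active = inhibition at or above 50% relative to wild type and mutant plate controls; inactive = inhibition below 50%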;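 note: 0% = wild type cc124 cells in DMSO and 100% = ciliumless bld1 mutant cells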); settings: Chlamydomonas reinhardtii gravitaxis, OD600 absorbance, 2 days; at 10 µM; stronger effect = higher value
[11] = blockers of RIG-like receptor reporter activation – cell-based, Sendai virus stimulus, luciferase, 10K MLSCN set, TLR/RLR signaling modifier project, primary screen (AID 602276;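 active = inhibition at or above 50% at 10 µM; inactive = inhibition below 50%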;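 note: firefly luciferase from ISG56 promoter only with Renilla not read in this screen; 0% = Sendai virus plus DMSO and 100% = medium plus DMSO without virus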); settings: HEK293 RL24 IRF3 luciferase reporter, at 10 µM, stronger effect = higher value
[12] = TLR3 IRF3 reporter activation blockers – cell-based, poly I:C stimulus, luciferase, 10K MLSCN set, primary screen (AID 602277;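 active = inhibition of the reporter signal at or above 50%; inactive = inhibition below 50%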); settings: HEK293-TLR3 RL24 IRF3 luciferase reporter, at 10 µM, stronger effect = higher value
[13] = measured here: cell density z-score
[14] = measured here: nuclear c-Myc green intensity z-score
[15] = measured here: nuclear pErk red intensity z-score, stronger effect = higher value

Sequence of Dual specificity protein phosphatase 6 (Homo sapiens) (Q16828 whole entry, looked up): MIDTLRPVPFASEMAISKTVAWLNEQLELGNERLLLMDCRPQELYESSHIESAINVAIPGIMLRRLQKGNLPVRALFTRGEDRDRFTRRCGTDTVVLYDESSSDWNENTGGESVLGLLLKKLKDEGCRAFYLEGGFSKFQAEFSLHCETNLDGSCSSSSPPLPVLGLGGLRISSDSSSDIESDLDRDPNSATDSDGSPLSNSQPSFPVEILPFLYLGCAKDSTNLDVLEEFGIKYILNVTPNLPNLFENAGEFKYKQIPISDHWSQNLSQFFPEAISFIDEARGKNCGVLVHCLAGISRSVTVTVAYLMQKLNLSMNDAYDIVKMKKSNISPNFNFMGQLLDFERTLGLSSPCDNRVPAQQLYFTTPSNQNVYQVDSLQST
Sequence of Muscarinic acetylcholine receptor M4 (Homo sapiens) (P08173 whole entry, looked up): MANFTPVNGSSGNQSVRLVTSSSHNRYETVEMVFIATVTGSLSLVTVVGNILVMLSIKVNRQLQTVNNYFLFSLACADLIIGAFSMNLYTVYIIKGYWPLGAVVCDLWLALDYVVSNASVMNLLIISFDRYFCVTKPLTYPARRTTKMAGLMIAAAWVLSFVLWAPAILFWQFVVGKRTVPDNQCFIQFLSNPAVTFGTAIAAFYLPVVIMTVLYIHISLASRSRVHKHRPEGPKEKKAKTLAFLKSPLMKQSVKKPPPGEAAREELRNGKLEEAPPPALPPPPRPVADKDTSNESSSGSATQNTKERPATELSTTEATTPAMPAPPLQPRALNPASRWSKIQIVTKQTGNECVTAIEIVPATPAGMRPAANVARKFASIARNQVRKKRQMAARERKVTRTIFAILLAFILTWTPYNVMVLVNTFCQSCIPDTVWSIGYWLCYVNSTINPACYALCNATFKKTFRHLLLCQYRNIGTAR
Sequence of Voltage-gated potassium channel subunit beta-2 (Rattus norvegicus) (P62483 whole entry, looked up): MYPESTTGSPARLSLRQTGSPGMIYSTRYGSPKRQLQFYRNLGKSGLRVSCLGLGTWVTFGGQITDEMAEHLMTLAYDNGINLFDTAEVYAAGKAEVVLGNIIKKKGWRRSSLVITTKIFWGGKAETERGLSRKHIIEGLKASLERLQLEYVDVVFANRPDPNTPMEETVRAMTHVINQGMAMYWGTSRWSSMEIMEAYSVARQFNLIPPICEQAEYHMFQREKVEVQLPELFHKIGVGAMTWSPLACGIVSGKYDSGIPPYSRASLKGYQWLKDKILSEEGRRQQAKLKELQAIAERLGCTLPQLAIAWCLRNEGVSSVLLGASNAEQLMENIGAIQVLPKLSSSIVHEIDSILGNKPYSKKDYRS

| SMILES | cell count [1] | inhibition [1] | inhibition of aggregation [2] | nuclei count [2] | inhibition [3] | nuclei count [3] | z-score [4, 13] | z-score [4, 14] | z-score [4, 15] | inhibition [5] | fluorescence slope [6] | NADPH fluorescence slope [7] | fluorescence slope [8] | outcome [9] | inhibition [10] | inhibition [11] | inhibition [12] |
| --- | --- | --- | --- | --- | --- | --- | --- | --- | --- | --- | --- | --- | --- | --- | --- | --- | --- |
| COc1ccc(/C(O)=C2/C(=O)C(=O)N(CCCN(C)C)C2c2ccco2)cc1Cl (stereo not drawn) | 697 | -3.7% (inactive) | -6.2% (inactive) | 110% | -9% (inactive) | 134% | 0.269 | -1.33 | -0.259 | 6.04% (inactive) | -0.426 (inactive) | -4.3e-05 (inactive) | 0.00515 (inactive) | inactive | 14.2% (inactive) | -5.81% (inactive) | -1.63% (inactive) |
| Cc1ccc(-n2ncc3c(N4CCN(c5ccccc5)CC4)ncnc32)c(C)c1 | 600 | -15.9% (inactive) | -1.5% (inactive) | 113% | -27.8% (inactive) | 154% | -0.444 | -0.19 | 1.79 | -12.6% (inactive) | -0.379 (inactive) | -5e-05 (inactive) | 0.00708 (inactive) | inactive | 2.19% (inactive) | 20.5% (inactive) | -19.9% (inactive) |
| COc1ccc(C(=O)NCCCCCC(=O)O)cc1OC | 687 | -15.7% (inactive) | 12.2% (inactive) | 93% | -46.5% (inactive) | 119% | -0.456 | -0.271 | 0.551 | 18.9% (inactive) | -0.427 (inactive) | -3.8e-05 (inactive) | 0.00503 (inactive) | inactive | 32.7% (inactive) | 3.62% (inactive) | 12.3% (inactive) |
| Cn1c(=O)n(Cc2ccccc2)c(=O)c2c1nc(NCC1CCCO1)n2Cc1ccccc1 (stereo not drawn) | 665 | -8% (inactive) | -1.5% (inactive) | 104% | -41.8% (inactive) | 102% | -3.11 | 0.807 | -1.47 | -5.95% (inactive) | -0.509 (inactive) | -0.000124 (inactive) | 0.00514 (inactive) | inactive | -18.5% (inactive) | -5.28% (inactive) | -6.2% (inactive) |
| COCc1cc(=O)[nH]c(Nc2nc3ccccc3o2)n1 | 597 | -4.5% (inactive) | 5.2% (inactive) | 87.4% | -16% (inactive) | 95.2% | 0.0739 | -1.45 | -0.93 | -2.09% (inactive) | -0.469 (inactive) | -5.1e-05 (inactive) | 0.00519 (inactive) | inactive | 4.61% (inactive) | -29.5% (inactive) | -80.2% (inactive) |
| CN(C)CC(O)COc1ccc(-c2ccc(C#N)cc2)cc1 (stereo not drawn) | 626 | -1.5% (inactive) | 6.6% (inactive) | 89.7% | -19.8% (inactive) | 139% | 0.638 | -0.472 | 2.41 | -2.59% (inactive) | -0.371 (inactive) | -4.8e-05 (inactive) | 0.00456 (inactive) | inactive | 98.7% (active) | -0.588% (inactive) | -4.77% (inactive) |
| Cc1nnc2n(-c3ccccc3)c(=O)c3c4c(sc3n12)CCCC4 | 661 | -4.7% (inactive) | 8% (inactive) | 95.5% | -54% (inactive) | 122% | -1.12 | -0.18 | 0.377 | -3.95% (inactive) | -0.468 (inactive) | -0.000128 (inactive) | 0.00446 (inactive) | inactive | 24.9% (inactive) | -14.4% (inactive) | -35.5% (inactive) |
| Cc1nn(-c2ccccc2)c2c1C(=O)NC(=O)C(C)(C)C2 | 526 | 2.2% (inactive) | 9.8% (inactive) | 105% | -24.8% (inactive) | 120% | 0.866 | 1.24 | 0.796 | -5.81% (inactive) | -0.52 (inactive) | 4.3e-05 (inactive) | 0.00545 (inactive) | inactive | -12.8% (inactive) | 14.6% (inactive) | 18.9% (inactive) |
| Cc1cc2c(c(=O)o1)C(Cc1ccccc1)C(C#N)=C(N)O2 (stereo not drawn) | 706 | -3.3% (inactive) | -2.1% (inactive) | 80.9% | -45.5% (inactive) | 126% | -1.29 | 0.225 | 1.32 | 9.61% (inactive) | -0.44 (inactive) | -4.7e-05 (inactive) | 0.00523 (inactive) | inactive | 9.12% (inactive) | 13.9% (inactive) | 19% (inactive) |
| Cc1nc2c(o1)CCc1ccccc1C2O (stereo not drawn) | 606 | 3.6% (inactive) | -5% (inactive) | 106% | -16.2% (inactive) | 99.8% | 3.05 | -1.58 | -1.98 | 15.5% (inactive) | -0.523 (inactive) | -4e-05 (inactive) | 0.00553 (inactive) | inactive | 19.1% (inactive) | 2.65% (inactive) | 14.8% (inactive) |
| COC(=O)CNC(=O)c1c(C)cc(=O)oc1C | 481 | 1.6% (inactive) | 1.6% (inactive) | 110% | -34.9% (inactive) | 115% | 0.439 | -0.128 | -1.37 | 19.4% (inactive) | -0.336 (inactive) | -2.8e-05 (inactive) | 0.00527 (inactive) | inactive | 28.5% (inactive) | 5.18% (inactive) | 12% (inactive) |
| COc1ccc(CCn2c(=N)c(C(=O)NCc3ccco3)cc3c(=O)n4ccccc4nc32)cc1 | 496 | -4.9% (inactive) | -10% (inactive) | 94.4% | -63.3% (inactive) | 108% | 0.843 | 0.0165 | -1.15 | 24.3% (inactive) | -0.516 (inactive) | -1.6e-05 (inactive) | 0.00166 (active) | inactive | -7.81% (inactive) | 5.21% (inactive) | 17.8% (inactive) |
| CCCCOc1ccccc1C(=O)NCCCC(=O)O | 531 | -3.8% (inactive) | -44.1% (inactive) | 119% | -66.7% (inactive) | 134% | -0.714 | 1.18 | 1.54 | -6.59% (inactive) | -0.439 (inactive) | -0.000111 (inactive) | 0.00573 (inactive) | active; weak signal in gallbladder and intestine | 20.4% (inactive) | 12.9% (inactive) | 17.2% (inactive) |
| CCOC(=O)c1[nH]c2ccc(Br)cc2c1NC(=O)CNC | 737 | 5.1% (inactive) | -0.9% (inactive) | 113% | -29% (inactive) | 141% | -0.195 | 0.821 | 0.769 | 11.9% (inactive) | -0.518 (inactive) | -6.6e-05 (inactive) | 0.00596 (inactive) | inactive | -9.05% (inactive) | 18.6% (inactive) | 33.1% (inactive) |
| OCCNc1ncnc2c1c(-c1ccccc1)c(-c1ccccc1)n2Cc1ccco1 | 567 | -6.9% (inactive) | 1.6% (inactive) | 114% | 13.3% (inactive) | 91.6% | -1.86 | -1.32 | -1.52 | -2.91% (inactive) | -0.472 (inactive) | -6.4e-05 (inactive) | 0.0047 (inactive) | inactive | 46.8% (inactive) | 12.3% (inactive) | -0.125% (inactive) |
| CCOC(=O)CNC(=O)Nc1ccccc1C(=O)OC | 676 | -2.9% (inactive) | -5.8% (inactive) | 83.8% | 15.4% (inactive) | 119% | 0.104 | 0.241 | -0.382 | -7.67% (inactive) | -0.507 (inactive) | -0.000189 (active) | 0.00626 (inactive) | inactive | -5.32% (inactive) | 10.2% (inactive) | 18.3% (inactive) |
| CN(C)/C=C1\N=C(c2ccc(Cl)cc2Cl)OC1=O | 698 | -4.8% (inactive) | 8.1% (inactive) | 71.7% | -31.3% (inactive) | 120% | -1.76 | 2.52 | -0.794 | 13.2% (inactive) | -0.335 (inactive) | -4e-05 (inactive) | 0.00537 (inactive) | inactive | 40.7% (inactive) | -61.9% (inactive) | -177% (inactive) |
| Cc1cc(O)c(C(C)C)cc1N=C1CSC(=O)N1 | 428 | -5.3% (inactive) | 10.4% (inactive) | 60.9% | -9% (inactive) | 98.6% | 0.698 | -0.53 | 0.0977 | 12.8% (inactive) | -0.483 (inactive) | -5.3e-05 (inactive) | 0.00491 (inactive) | inactive | -20% (inactive) | 13% (inactive) | 19.6% (inactive) |
| COc1ccccc1C1C(C#N)=C(N)Oc2cc(C)n(Cc3ccccn3)c(=O)c21 (stereo not drawn) | 679 | -2.4% (inactive) | 12% (inactive) | 99.3% | -46.2% (inactive) | 122% | 0.97 | -0.155 | -0.154 | 0.671% (inactive) | -0.453 (inactive) | -3.2e-05 (inactive) | 0.00473 (inactive) | inactive | 7.42% (inactive) | -7.32% (inactive) | 4.86% (inactive) |
